PubChem BioAssay AID540254 (Southern Research Specialized Biocontainment Screening …, 2011)
Fewer than 10 of roughly 1,800 compounds were called active. The rule behind the calls is not given here. Not all results are given here. Measured potencies and affinities stand elsewhere.

Experiment: antiviral activity against H1N1 influenza, dose response, cell-based, strain KY180 (AID 540254)
Settings: H1N1 KY180 influenza antiviral cell-based screen; series mostly up to 40 µM

SMILES | outcome
Cc1cccc2sc(NNC(=O)c3ccc(S(=O)(=O)N4CCc5ccccc5C4)cc3)nc12 | inactive
CCOc1ccc(C(=S)NC2CCCCC2)cc1OC | inactive
c1ccc2[nH]c(CSc3nc4ccccc4o3)nc2c1 | inactive
CCCCOC(=O)Nc1ccc(S(=O)(=O)Nc2cc(C)nc(C)n2)cc1 | inactive
Cc1cc(C(=O)N/N=C/c2c(C)[nH]n(-c3ccccc3)c2=O)n[nH]1 | inactive
C=CCOc1cccc(/C=N/NC(=O)CC(=O)NC2CCCCC2)c1 | inactive
O=C(CSc1n[nH]c(-c2ccccn2)n1)Nc1cccc(Cl)c1 | inactive
CN(C)CCCNC(=O)c1ccc(-c2cc(O)c3ncccc3c2)cc1 | inactive
Oc1ccc(N=Nc2c(O)ccc3ccccc23)cc1 | inactive
CC1=NN(c2ccc(C)cc2)C(=O)/C1=C\C=C\c1ccccc1 | inactive
Cc1ccc(C(=O)N/C(=C\c2cccc([N+](=O)[O-])c2)C(=O)NCc2ccncc2)cc1 | inactive
CN(C)S(=O)(=O)c1ccc(NC(=O)CSc2ncnc3ccccc23)cc1 | inactive
Cc1ccc(S(=O)(=O)C2(C(=O)NCc3ccc4c(c3)OCO4)CC2)cc1 | inactive
O=C(Cn1cnc([N+](=O)[O-])n1)N/N=C/c1ccccc1O | inactive
Clc1cc2cccnc2c2ncccc12 | inactive
O=C(N/N=C(\Cc1ncc[nH]1)c1ccccc1)c1ccncc1 | inactive
CCOC(=O)Cc1nnc(NC(=O)C(CC)Sc2nncn2C)s1 (stereo not drawn) | inactive
Cc1ccc(NC(=O)COc2cccc3ccc(C)nc23)c(Br)c1 | inactive
COc1cccc(N=Nc2ccc3ccccc3c2O)c1 | inactive
Cn1c(SCC(=O)NC2CC2)nnc1-c1ccccn1 | inactive
COc1cc(O)c(/C=N/NC(=O)c2ccncc2)c(OC)c1[N+](=O)[O-] | inactive
COC(=O)c1c(C)oc2ccc(N(C(=O)c3ccncc3)S(=O)(=O)c3ccc4ccccc4c3)cc12 | inactive

SMILES | outcome
CC(=NNC(=S)N1CC2CCC(CC2)C1)c1nccs1 | inactive
CCOc1cccc(/C=N/NC(=O)c2cccnc2)c1O | inactive
O=C(N/N=C/c1cc(O)ccc1Br)c1cccnc1 | inactive
COc1cccc2c(=O)n(CC(=O)Nc3ccc(F)cc3F)ccc12 | inactive
CC(c1ccccc1)n1c(CO)nc2ccccc21 (stereo not drawn) | inactive
O=C(Nc1nc(-c2ccccn2)cs1)c1ccco1 | inactive
O=C1/C(=C/c2ccc(O)c(O)c2)SC(=S)N1Nc1ccccc1 | inactive
CN1CCN(c2ccc(N)cc2)CC1 | inactive
COC(=O)Cn1c(=O)c2c(nc3n2CC(C)CN3c2ccc(C)c(C)c2)n(C)c1=O (stereo not drawn) | inactive
CCCNC(=O)COC(=O)/C=C/c1ccco1 | inactive
CC(C)CCNC(=O)CCC(=O)NNc1nc2ccccc2c2nc(-c3ccccc3)nn12 | inactive
CCOc1ccc(NS(=O)(=O)c2ccc(NS(=O)(=O)c3ccc(SC)cc3)cc2)cc1 | inactive
COc1ccc(C(C)=O)cc1COC(=O)[C@H](Cc1ccccc1)NC(=O)c1ccco1 | inactive
CC(C)CC(C(=O)OCC(=O)Nc1ncc(Cl)cc1Cl)N1C(=O)c2ccccc2C1=O (stereo not drawn) | inactive
CCN1/C(=C/c2ccc3cc(C)cc(C)c3[n+]2CC)Sc2cc(C)ccc21 | inactive
Cc1ccc(O)c(N=NC2=C(O)CC(C)(C)CC2=O)c1 | inactive
Cc1cc2cc(CNC(=O)NC3CCCCC3)ccc2n1C | inactive
COc1ccc(C(=O)N/N=C(\C)c2ccccn2)cc1OC | inactive
Cc1ccc(NCCCn2cnc(C(=O)Nc3ccc(C)c(C)c3)n2)cc1C | inactive
COC(=O)c1cc(S(=O)(=O)N2CCCCCC2)c[nH]1 | inactive
O=C(O)c1ccc(N2C(=O)/C(=C/c3ccc(-c4ccc([N+](=O)[O-])cc4)o3)C=C2c2ccccc2)cc1 | inactive
O=C(N/N=C/c1cc([N+](=O)[O-])ccc1O)c1cccc(N2CCCC2=O)c1 | inactive

SMILES | outcome
O=C(NCc1ccccn1)C(=O)N/N=C/c1ccccc1O | inactive
CCCN1C(=O)/C(=C2\SC(N3CCCCC3)=NC2=O)c2ccccc21 | inactive
CCN(Cc1ccccc1)c1ccc(N=Nc2nn(C)c(C)c2[N+](=O)[O-])cc1 | inactive
CCOC(=O)N1CCN(c2c(NCCc3ccccc3)c(=O)c2=O)CC1 | inactive
CCOc1ccc(-n2c(SCC(=O)Nc3ccccc3C)n[nH]c2=O)cc1 | inactive
COc1cc(C=O)ccc1OCC(=O)Nc1ccc2c(c1)OCO2 | inactive
CC1=NN(c2ccccc2)C(=O)/C1=C/c1c(O)n(-c2ccc(F)cc2)[nH]c1=O | inactive
Cc1cc(C)cc(N2C(=O)C3NN=C(C(=O)OCc4ccccc4)C3C2=O)c1 (stereo not drawn) | inactive
O=C1CCC(=O)N1CCC(c1ccc(F)cc1)c1ccco1 (stereo not drawn) | inactive
CN(C)c1ccc(N=Cc2ccco2)cc1 | inactive
COc1cccc(C(=O)O/N=C(\N)c2ccncc2)c1 | inactive
Cc1ccc(NC(=O)N2CCCCCC2)cc1C | inactive
CCN(CC)CCN1C(=O)c2oc3ccc(F)cc3c(=O)c2C1c1ccncc1 (stereo not drawn) | inactive
CN(CC(=O)NCc1ccccn1)S(=O)(=O)c1ccc(Br)cc1 | inactive
CC(=O)Nc1cccc(NC(=O)CSc2nn3c(=O)c(C)nnc3s2)c1 | inactive
Cc1ccn(CC(=O)N/N=C/c2cc([N+](=O)[O-])ccc2O)n1 | inactive
Cc1cccc(NC(=O)CCN2C(=O)c3ccccc3S2(=O)=O)c1C | inactive
O=C(CN1C(=O)C2CCCCC2C1=O)Nc1nc(-c2ccccn2)cs1 (stereo not drawn) | inactive
Cc1c(N=Nc2c(O)n(Cc3ccccc3)c(=O)[nH]c2=O)c(=O)n(-c2ccccc2)n1C | inactive
C=CC(=O)Nc1ccc(N(C)c2ccnc(Nc3ccc(N4CCN(C)CC4)cc3)n2)cc1 | inactive
CC(=O)N(Cc1ccc(F)cc1)C1=C(NCCc2ccccc2)C(=O)c2ccccc2C1=O | inactive
O=C(O)c1ccc(N=Nc2c(O)ccc3ncccc23)cc1 | inactive

SMILES | outcome
Cc1nc2sccn2c(=O)c1S(=O)(=O)Nc1cccc(Cl)c1C | inactive
CC(=NNC(=S)N1CC2CCC(CC2)C1)c1ccncn1 | inactive
Clc1ccc(OCc2nc(-c3ccncc3)no2)c(Br)c1 | inactive
CN1C(=O)/C(=C/c2cc(N=Nc3ccccc3)ccc2O)SC1=S | inactive
O=C(CSc1ccc(-c2ccccn2)nn1)Nc1ccc(F)c(F)c1 | inactive
COc1ccc(N2CCN(C(=O)CCC(=O)N3CCOc4ccc(Cl)cc43)CC2)cc1 | inactive
Cc1ccc2ccc3cccnc3c2n1 | inactive
Cc1noc(/C=C/N(C)C)c1S(=O)(=O)N1CCCC(C(=O)NC2CCCCC2)C1 (stereo not drawn) | inactive
COc1ccc(N=Nc2cc(OC)c(N)cc2OC)cc1 | inactive
O=C(NC(=S)NNC(=O)c1ccccc1O)c1ccco1 | inactive
CC1COCC(C)N1C1=C(Cl)C(=O)c2ccccc2C1=O (stereo not drawn) | inactive
COc1ccccc1N1CCN(C2CCCN(C(=O)c3cccc(-c4ccco4)c3)C2)CC1 (stereo not drawn) | inactive
Clc1ccc(-c2ccc(-c3nn4c(-c5ccco5)nnc4s3)o2)cc1 | inactive
CCCCCn1cnc2c(sc3nc4c(cc32)CSC(C)(C)C4)c1=O | inactive
CCN(CC)C(=O)C1CCCc2c1[nH]c1ccc(Cl)cc21 (stereo not drawn) | inactive
CC(NC(=O)C(=O)NN=C1CCCCCCC1)c1ccccc1 (stereo not drawn) | inactive
COc1ccc(NC(=O)CSc2n[nH]c(-c3ccccn3)n2)cc1 | inactive
O=C(N/N=C/c1c(O)n(C2CC2)c(=S)[nH]c1=O)c1ccccc1O | inactive
Cc1ccc(NC(=O)CSc2nnc(C)c(=O)n2N)c(C)c1 | inactive
Cc1ccc(CN2CCC(n3nccc3NC(=O)CCCc3ccccc3)CC2)o1 | inactive
O=C1CCCN1CC(=O)N1CCCC(N2CCN(c3cccc(Cl)c3)CC2)C1 (stereo not drawn) | inactive
CCNC(=O)CC1C(=O)N(c2ccc(F)cc2)C(=O)N1Cc1ccc(OC)cc1 (stereo not drawn) | inactive

SMILES | outcome
O=C1C=C(c2c(O)ccc3ccccc23)c2ccccc2C1=O | inactive
CCOC(=O)C1=C(C)n2c(s/c(=C/c3cccc([N+](=O)[O-])c3)c2=O)=NC1c1ccc(O)c(OC)c1 (stereo not drawn) | inactive
CCC(C(=O)N/N=C(\C)c1cccnc1)c1ccccc1 (stereo not drawn) | inactive
CN(CCCC(=O)O)c1ccc(N=Nc2ccc([N+](=O)[O-])cc2)cc1 | inactive
COc1cccc(C(=O)NN2c3ccccc3CCc3ccccc32)c1 | inactive
N#C/C(=C/c1cn(-c2ccccc2)nc1-c1cccc(OCc2ccc(F)cc2)c1)C(=O)NCCCn1ccnc1 | inactive
CC1NC(=O)NC1CCCCCC(=O)Nc1ccc(F)c(Cl)c1 (stereo not drawn) | inactive
CCOC(=O)C(C(C)=O)c1c(Br)c(O)c(O)c2c(C(=O)c3ccc(C)cc3)coc12 (stereo not drawn) | inactive
Cc1ccc(-n2c(SCC(=O)NCc3ccco3)nc3c([nH]c4ccccc43)c2=O)cc1 | inactive
CC(C)CC1Nc2ncnc(N3CCN(c4ccccc4)CC3)c2N(Cc2ccccc2)C1=O (stereo not drawn) | inactive
C[C@@H](C(=O)Nc1nc(-c2ccccn2)cs1)N1C(=O)C2CCCCC2C1=O (stereo partly drawn) | inactive
COc1ccc(C2(c3ccc(OC)cc3)NC(=O)N(CC(=O)Nc3ccc(OC(F)F)cc3)C2=O)cc1 | inactive
Cn1nc(CC(=O)NC2CCCCCC2)c2ccccc2c1=O | inactive
O=C(CCS(=O)(=O)c1ccc(F)cc1)Nc1nc(-c2ccccn2)cs1 | inactive
COc1ccc(C2C(C#N)=C(N)Nc3onc(C(C)(C)C)c32)c(OC)c1 (stereo not drawn) | inactive
Oc1cccc(/C=N/NC(=S)Nc2cccnc2)c1O | inactive
CCOC(=O)c1c(C)[nH]c(C(=O)N/N=C/c2cc([N+](=O)[O-])ccc2O)c1C | inactive
Cc1[nH]c2ccccc2c1C(c1ccccn1)c1c(C)[nH]c2ccccc12 | inactive
Cc1[nH]c2ccccc2c1SCC(=O)N1CCOCC1 | inactive
Cc1ccc(S(=O)(=O)NCc2ccc3c(c2)cc(C)n3C)cc1 | inactive
